For 39 compounds, relative cell viability results are on record in the supplement of paper PMC9492666.

Counter-ions that a name gives are not always drawn.
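Also: viability read out with the CCK-8 kit in 96-well plates, screening a set of 303 compounds acting on lipid metabolism targets.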

In this assay the test system is HCC1937. Kind of assay: relative cell viability, compound alone, vs DMSO (fraction of DMSO control); higher = less growth inhibition. Particulars: 72 h.
As for `COc1ccc(-c2cc(=O)c3c(O)c(OC)c(OC)c(OC)c3o2)cc1OC`, the relative cell viability is 0.699.
For the compound `Cc1c(C(=O)NN2CCCCC2)nn(-c2ccc(Cl)cc2Cl)c1-c1ccc(Cl)cc1` [Rimonabant], the relative cell viability came out at 0.936.
`CC(C)CCC[C@@H](C)[C@H]1CC[C@H]2[C@@H]3CCC4=CC(=NO)CC[C@]4(C)[C@H]3CC[C@]12C` [Olesoxime] returned a relative cell viability of 0.978.
Take `CC(C)=CCC[C@](C)(O)[C@H]1CC[C@]2(C)[C@@H]1[C@H](O)C[C@@H]1[C@@]3(C)CC[C@H](O)C(C)(C)[C@@H]3[C@@H](O)C[C@]12C` [(20S)-Protopanaxatriol]: the relative cell viability was found to be 1.24.
To `Cc1nc2ccc(NCc3cccc(C(F)(F)F)c3)cc2n(CCNC(=O)CO)c1=O` belongs 0.667.
For `CC(C)(Oc1ccc(CCNC(=O)c2ccc(Cl)cc2)cc1)C(=O)O` [Bezafibrate] the value was 0.628; for `NC(=O)c1ncn([C@@H]2O[C@H](CO)[C@@H](O)[C@H]2O)c1N` [AICAR (Acadesine)], 0.804.
For `Cc1cc(C)c(S(=O)(=O)N(CCc2cccc(Br)c2)Cc2ccc(-c3cccc(S(C)(=O)=O)c3)cc2)c(C)c1` the value was 0.708; for `Cc1cnc(C(=O)NCCc2ccc(S(=O)(=O)NC(=O)NC3CCCCC3)cc2)cn1` [Glipizide], 0.679; for `CC(C)[C@H](N=C(NS(=O)(=O)c1ccc(Cl)cc1)N1C[C@H](c2ccccc2)C(c2ccc(Cl)cc2)=N1)C(N)=O`, 0.87.
Regarding `Cc1cc(SCc2sc(-c3ccc(C(F)(F)F)cc3)nc2C)ccc1OCC(=O)O`, the relative cell viability was determined as 0.916.
For `Nc1ccc(C(=O)O)c(O)c1` [Aminopar] the value was 1.1; for `Cc1nc(Nc2cnn(C3CCNCC3)c2)nc2c1N(C)C(=O)c1cc3ccccc3cc1N2C`, 0.354; for `O=C(O)CCCc1cc2cc(Cl)ccc2n1S(=O)(=O)c1ccc2ncsc2c1` [Lanifibranor], 0.754.
To `CCCCC[C@H](O)CC(=O)CCc1ccc(O)c(OC)c1` [6-Gingerol] belongs 0.646; to `COCCNC(=O)Nc1ccc2nc(-c3cccs3)c(-c3cccs3)nc2c1` [Ac-CoA Synthase Inhibitor1], 0.959; to `O=C(/C=C/c1ccc(/C=C/C(=O)Nc2ccc(C3=NCCN3)cc2)cc1)Nc1ccc(C2=NCCN2)cc1`, 0.772.
To `c1ccc([C@H]2CN3CCSC3=N2)cc1` [Levamisole hydrochloride] belongs 0.815; to `CCCc1c(OCCCOc2ccc(OCC(=O)O)cc2)ccc(C(C)=O)c1O`, 0.943.
For the compound `Nc1ncnc2c1ncn2[C@@H]1O[C@H](COP(=O)(O)O)[C@@H](O)[C@H]1O` [Adenosine 5'-monophosphate], the relative cell viability came to 0.663.
`Cc1ccc(CN(CC(O)COc2cccc3[nH]ccc23)C(C)(C)C)cc1` (centres undefined) registered a relative cell viability of 0.994.
`CC(C)(O)[C@@H]1Cc2cc3ccc(=O)oc3cc2O1` [marmesin] yielded a relative cell viability of 0.74.
Consider `O=C(Nc1ccccc1)c1cc([N+](=O)[O-])ccc1Cl`, for which the relative cell viability stood at 1.08.
For `CN(CCOc1ccc(CC2SC(=O)NC2=O)cc1)c1ccccn1` (centres undefined) [Rosiglitazone maleate] the value was 0.841; for `CN(C(=O)n1cnc(-c2ccc[n+]([O-])c2)c1)C1CCCCC1`, 0.65; for `CCOP(=O)(OCC)C(=Cc1cc(C(C)(C)C)c(O)c(C(C)(C)C)c1)P(=O)(OCC)OCC`, 0.631.
Compound `Cc1cccc(Nc2cc(Cl)nc(SCC(=O)O)n2)c1C` [Pirinixic Acid] had a relative cell viability of 0.824.
Compound `O=C1C(SCCO)=C(SCCO)C(=O)c2ccccc21` yielded a relative cell viability of 0.777.
For `CC1=C[C@]2(O)O[C@@]3(CC2=C(C)C)[C@@H](C)CC[C@@H]13` [Curcumenol] the value was 0.868.
For `CCCCCCCCCCCCCCOc1ccc(C(=O)O)o1` the value was 1.07.
Regarding `NC(=O)c1cccc(-c2cccc(OC(=O)NC3CCCCC3)c2)c1`, the relative cell viability came to 0.822.
Take `Nn1nnc2ccccc21` [1-Aminobenzotriazole]: the relative cell viability was determined as 1.07.
In turn, `O=c1cc(-c2ccc(O)c(-c3c(O)cc(O)c4c(=O)cc(-c5ccc(O)cc5)oc34)c2)oc2cc(O)cc(O)c12` [Amentoflavone] registered a relative cell viability of 0.782.
Take `NC(CO)C(=O)O` (racemic) [DL-Serine]: the relative cell viability amounted to 0.683.
To `CCC(=O)O[C@]1(C(=O)SCF)[C@H](C)C[C@H]2[C@@H]3C[C@H](F)C4=CC(=O)C=C[C@]4(C)[C@@]3(F)[C@@H](O)C[C@@]21C` [Fluticasone propionate] belongs 1.34; to `C[C@H](CCC(=O)O)[C@H]1CC[C@H]2[C@@H]3CC[C@@H]4C[C@H](O)CC[C@]4(C)[C@H]3CC[C@]12C` [Lithocholic acid], 1.16; to `CC1(C)CC[C@]2(C(=O)O[C@@H]3O[C@H](CO)[C@@H](O)[C@H](O)[C@H]3O)CC[C@]3(C)C(=CC[C@@H]4[C@@]5(C)CC[C@H](O[C@@H]6O[C@H](C(=O)O)[C@@H](O)[C@H](O)[C@H]6O[C@@H]6O[C@H](CO)[C@@H](O)[C@H](O)[C@H]6O)C(C)(C)[C@@H]5CC[C@]43C)[C@@H]2C1` [Ginsenoside Ro], 1.02.
To `Cc1c(C(=O)Nc2ccc(CO)cc2)nnn1Cc1ccc(Cl)c(Cl)c1` belongs 0.975.
For `CCCCCCS(=O)(=O)NC(=O)c1ccc(CSCc2ccc(-c3ccccc3)cc2)cc1` the value was 0.938.
